# Test system: Noggin (protein binding on small-molecule microarray)
# Test: small molecules binding Noggin protein – biochemical, 635/667 nm fluorescence, primary screen (AID 1095);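 also: score merges 667 nm feature fluorescence with signal to noise over triplicate slides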
# Conditions: 635 nm fluorescence, higher = more signal
row,Structure (SMILES),composite z-score
1,COc1ccc(COC(=O)NN=C2C[C@@H](O)[C@@H](O)[C@@H]3[C@@H]4C(=O)N(C[C@@H]5CCCO5)C(=O)[C@@H]4CC[C@H]23)cc1,-0.809
2,CCOC(=O)[C@H](Cc1ccccc1)NC(=O)CCC1CC(OC(=O)NCCc2ccc(F)cc2)CC2(CCCC(COC(=O)NCCC(C)C)O2)O1 (stereo not given in full),1.24
3,COC(=O)CC=C[C@@H](C)[C@@H](C=NOC[C@@H](O)[C@H]1O[C@@H]2OC(C)(C)O[C@@H]2[C@H]1O)OC,0.505
4,C[C@]12CCC3c4ccc(OCC5CO5)cc4CCC3C1CC[C@@H]2O (stereo not given in full),0.0768
5,CCOC(=O)CCN1C(=O)[C@H]2[C@H]3[C@H](O)[C@H](O)CC(=NO[C@@H]4O[C@H](CO)[C@@H](O)[C@H](O)[C@H]4O)[C@@H]3CC[C@H]2C1=O,0.381
6,CC(CCN1CCCCc2nc(C)c(C)cc21)=NO[C@H](C)c1cn([C@@H]2COC[C@H]2O)nn1,1.51
7,COc1ccc(COC(=O)NN=C2C[C@@H](O)[C@@H](O)[C@@H]3[C@@H]4C(=O)N(c5cccc(Oc6ccccc6)c5)C(=O)[C@@H]4CC[C@H]23)cc1,-0.476
8,CC=CC1=C(CO)[C@H](O)[C@H]2O[C@H]2[C@@H]1O,0.59
9,CC1(C)O[C@H]2OC([C@H](O)CON3C(=O)c4ccccc4C3=O)[C@H](O)[C@H]2O1 (stereo not given in full),0.441
10,CCOC(=O)NN=C1C[C@@H](O)[C@@H](O)[C@@H]2[C@@H]3C(=O)N(CC)C(=O)[C@@H]3CC[C@H]12,0.583
11,CC(=O)OC[C@H]1O[C@@H](ON=C(C)CCC(=O)OC[C@H]2O[C@H](C#Cc3ccccc3)C=C[C@@H]2Oc2ccc(C)cc2)[C@H](OC(C)=O)[C@@H](OC(C)=O)[C@@H]1OC(C)=O,1.36
12,Cc1cc2c(nc1C)CCCCN2CC(O)CN1CCCc2nc(-c3ccc(Br)cc3)ccc21 (stereo not given),0.558
13,CCOC(=O)CCN1C(=O)[C@H]2[C@H]3[C@H](O)[C@H](O)CC(=NOCC=C(C)CCC=C(C)C)[C@@H]3CC[C@H]2C1=O,0.742
14,CC(=O)OC[C@H]1O[C@@H](ON=C(C)CCN2CCCCc3nc(C)c(C)cc32)[C@H](OC(C)=O)[C@@H](OC(C)=O)[C@@H]1OC(C)=O,0.708
15,CC(=O)OC[C@H]1O[C@H](CCON=C(C)C)C=C[C@@H]1OC(C)=O,0.373
16,CCCNC(=O)OC[C@H]1O[C@H](CCON=C[C@@H](NS(=O)(=O)c2ccc(C)cc2)[C@H](C)C=CCC(=O)OC)C=C[C@@H]1Oc1ccc(OC)cc1,0.0599
17,CCCC[C@H]1CN2[C@@H](CC[C@@H](C)[C@@H]2c2ccc(Br)cc2)C(=O)O1,0.444
18,CCC1=NOC(CCC2CC(OC(=O)NCc3cccc4c3OCO4)CC3(CCCC(COC(=O)NCCc4ccc(Cl)cc4)O3)O2)C1 (stereo not given),0.379
19,COc1ccc(O[C@H]2C=C[C@@H](C#Cc3ccccc3)O[C@@H]2CO)cc1,1.15
20,CC(C)CON=C1[C@H]2CCn3c(=O)n(C)c(=O)n3[C@H]2[C@H](O)[C@@H]2O[C@H]12,0.757
21,COC(=O)[C@@H]1CC[C@H](C)[C@@H](c2ccc(Br)cc2)N1C[C@@H](O)CN=[N+]=[N-],0.162
22,COC(=O)[C@H](C)NC(=O)CCC1CC(OC(=O)NCCc2ccc(F)cc2)CC2(CCCC(COC(=O)NCc3ccccc3)O2)O1 (stereo not given in full),0.55
23,O=C1C[C@H](c2ccccc2)[C@H](c2ccc(Br)cc2)O1,0.401
24,COc1ccc(O[C@H]2C=C[C@@H](c3ccccc3)O[C@@H]2COC(=O)CCC(C)=NOC[C@@H](O)COCc2ccco2)cc1,-1.66
25,O=C1[C@H]2[C@H]3[C@H](O)[C@H](O)CC(=NOCc4ccccc4)[C@@H]3CC[C@H]2C(=O)N1c1cccc(Oc2ccccc2)c1,0.889
26,O=C1[C@H]2[C@H]3[C@H](O)[C@H](O)CC(=NOC[C@@H](O)COCc4ccco4)[C@@H]3CC[C@H]2C(=O)N1Cc1ccc2c(c1)OCO2,1.17
27,CCOC(=O)[C@H](CC(C)C)NC(=O)CCC1CC(OC(=O)NCc2ccc3c(c2)OCO3)CC2(CCCC(COC(=O)NCc3ccccc3)O2)O1 (stereo not given in full),0.684
28,O=C1C2=CC[C@H]3C(=O)N(C4CCCCC4)C(=O)[C@H]3[C@H]2[C@H](O)[C@@H]2O[C@H]12,-0.725
29,C=CCOCC1CN2[C@@H](CC[C@@H](C)[C@@H]2c2ccc(Br)cc2)C(=O)O1 (stereo not given in full),0.167
30,CCOC(=O)[C@H](Cc1ccccc1)NC(=O)CCC1CC(OC(=O)NCc2ccc3c(c2)OCO3)CC2(CCCC(COC(=O)NCCOc3ccccc3)O2)O1 (stereo not given in full),0.484

# Source: PubChem BioAssay
